# Screening results deposited in PubChem by National Center for Advancing Translational Sciences (NCATS).
# BAZ2B block – blocks human BAZ2B | AlphaScreen BAZ2B-H3K14Ac peptide displacement | Q9UIF8 | hit rate 4.4% among 360,000 | Potency, µM (doses to about 114 µM), without a hit: at the highest dose activity change, negative = inhibition, most hits filed as inhibitors | AID 504333; also: % is scaled to controls: 0 for no effect and ±100 for the full control effect; nearly all actives have a fitted effect of over 60% in size
#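 AlphaScreen displacement of biotin-H3(5-23)K14Ac peptide (50 nM final) from BAZ2B (50 nM final) in PBS pH 7.4, 0.01% Tween-20; complex preformed 30 min RT, then compounds (top 110 uM) 30 min RT, beads 20 min dark.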
# JMJD2A Tudor – inhibitors of human JMJD2A Tudor domain. O75164. hit rate 4.4% among 390,000. Potency, µM (doses to about 114 µM), for the others: top-dose activity change, negative = inhibition, most hits filed as inhibitors. AlphaScreen JMJD2A-Tudor / H3K4me3 peptide binding; also: % is scaled to controls: 0 for no effect and ±100 for the full control effect; nearly all actives have a fitted effect of over 50% in size
# Sfp PPTase inh – inhibitors of Bacillus subtilis Sfp phosphopantetheinyl transferase; Q9F4F7; Biochemical Sfp PPTase activity, qHTS; Potency, µM, without a hit: largest response in the series, negative = inhibition, usual class: inhibitors; hit rate 3.5% among 310,000; AID 1490;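 also: the enzyme is Sfp with the accession as filed and its product quenches rhodamine fluorescence; 0% = enzyme reaction without inhibitor and -100% = no enzyme wells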
#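 Step 1, compound plus 15 nM Sfp-PPTase, 15 min, room temperature. Step 2, add rhodamine-CoA (5 uM) and BHQ-2-YbbR (12.5 uM). Step 3, read 525/598 nm fluorescence at 0 and 30 min.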
# TDP1 inh – inhibitors of human tyrosyl-DNA phosphodiesterase TDP1. recombinant TDP1, AlphaScreen DNA substrate cleavage. Potency, µM (highest dose often 130 µM), for the others: top-dose activity change, negative = inhibition, actives largely listed as inhibitors. hit rate 0.28% among 350,000. AID 485290; also: % is scaled to controls: 0 for no effect and ±100 for the full control effect; nearly all actives have a fitted effect of over 40% in size
#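 AlphaScreen read-out: signal falls as enzyme removes the 3' tyrosine-FITC from a 5'-biotinylated DNA oligo (15 nM, 5 min, RT). Enzyme was E. coli-made recombinant Tdp1 at 1 nM, exposed to compound for 15 min beforehand; beads 10 ug/ml, 10 min.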
# G9a inh – blocks human histone lysine methyltransferase G9a; G9a H3K9 monomethylation, AlphaScreen, 2 h; Q96KQ7; Potency, µM (series often up to 102 µM), for inactives: at the top dose activity, negative = inhibition, usual class: inhibitors; AID 504332; hit rate 8.8% among 350,000; also: % is scaled to controls: 0 for no effect and ±100 for the full control effect; nearly all actives have a fitted effect of over 75% in size
# Target sequence (Q96KQ7 913-1193 limits assumed): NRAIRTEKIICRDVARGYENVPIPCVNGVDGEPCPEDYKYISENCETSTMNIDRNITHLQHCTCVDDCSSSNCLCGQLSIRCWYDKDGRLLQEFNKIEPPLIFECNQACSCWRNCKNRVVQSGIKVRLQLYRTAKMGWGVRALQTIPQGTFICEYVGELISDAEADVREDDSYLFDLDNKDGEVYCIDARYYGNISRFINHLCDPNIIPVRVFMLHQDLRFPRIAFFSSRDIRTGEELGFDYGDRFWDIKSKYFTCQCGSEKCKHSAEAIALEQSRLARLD
#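 G9a (20 nM) was preincubated 15 min with compound, then reacted 2 h at room temperature with 500 nM biotin-H3K9 peptide and 20 µM SAM. Monomethyl-H3K9 detected by AlphaScreen using anti-H3K9me1 antibody.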
# HP1b binding inh – HP1-beta chromodomain-methylated histone interaction inhibition; P83916; AlphaScreen HP1-beta / biotin-H3K9me3 peptide binding; Potency, µM (top dose mostly 114 µM), inactives show at the top dose activity change, negative = inhibition, actives largely listed as inhibitors; hit rate 0.56% among 390,000; also: nearly all actives have a fitted effect of over 70% in size
# Target sequence (P83916 whole entry, looked up): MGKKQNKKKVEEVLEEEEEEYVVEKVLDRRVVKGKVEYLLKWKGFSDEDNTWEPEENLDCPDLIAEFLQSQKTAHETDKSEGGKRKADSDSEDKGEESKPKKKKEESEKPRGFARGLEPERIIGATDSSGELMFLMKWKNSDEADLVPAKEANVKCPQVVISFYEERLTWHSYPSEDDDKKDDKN
#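 HP1-beta protein (50 nM final) preincubated 30 min at room temperature with biotinylated H3(1-18)K9me3 peptide (50 nM) in PBS pH 7.4, 0.01% Tween-20, then compound added for 30 min. AlphaScreen streptavidin donor/nickel chelate acceptor beads (10 ug/mL final), 30 min dark, luminescence read.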
# * = called active by the depositor; ? = inconclusive; / = no result shown; [ ] = another dose, or the depositor's remark. Sampled rows, rich in hits. Any-hit rate of the full collection: about 12%. Calls follow the shape of the dose curve; as a rule, active = well fitted curve in the direction sought with a large enough effect; inconclusive = small, poorly fitted or top-dose-only effect, or another doubt; inactive = no such curve, though single readings can be large; an effect the other way counts as inactive or inconclusive. Potency is read from the fitted curve at half-maximal effect.
SMILES,BAZ2B block,JMJD2A Tudor,Sfp PPTase inh,TDP1 inh,G9a inh,HP1b binding inh
O=C(COC(=O)c1cc2ccccc2oc1=O)Nc1ccc(F)cc1F,1.1%,-14.0%[11.4 µM],-5.0%,3.5%,-1.3%,31.2%
Cc1c(-c2cc(C(=O)O)c3ccccc3n2)cnn1C,-38.9%,-12.4%,12.9%,-2.5%,44.7µM*,32.3%
Cc1cc(C)c2nc(-c3ccccn3)cc(C(=O)Nc3ccc(S(=O)(=O)Nc4cc(C)on4)cc3)c2c1,50.1µM*,50.1µM*,?,1.9%,-9.4%[0.501 µM],-7.6%
CCOC(=O)c1c(N)sc2c1CCS(=O)(=O)C2,-4.3%,?,56.2µM*,-9.1%,8.91µM*,?
Cc1csc(NC(=O)CSc2ncc(-c3ccccc3)[nH]2)n1,50.1µM*,-26.6%,10.8%,5.7%,3.16µM*,3.0%
CC(=O)N1c2ccc(S(=O)(=O)NCCC(=O)Nc3ncccc3C)cc2CC1C (stereo not given),-13.0%,-14.5%,13.4%,3.6%,10.5%[59 µM],55.3%
CN(C)c1cccc2cccc(N(C)C)c12,-1.5%,-5.5%,-4.1%,1.2%,/,18.7%
COc1cc(C(C)=O)ccc1OCC(O)CN1CCN(S(=O)(=O)c2ccccc2)CC1 (stereo not given),0.2%,-13.9%,1.2%,6.5%,10.0%[12.7 µM],38.0%
CCN(CC)CCN(C(=O)C1=COCCO1)c1nc2c(OC)ccc(OC)c2s1,-20.5%,-17.4%,-12.9%,6.7%,44.7µM*,17.4%
O=C(O)CSc1nnc(CSc2nc3ccccc3s2)n1-c1ccccc1,-8.8%,2.1%,24.1%,-2.5%,35.5µM*,46.3%
COc1ccc([N+](=O)[O-])cc1-c1[nH]c(-c2ccc(C(=O)O)cc2)nc1-c1ccccc1,?,?,20.6%,/,?,-5.3%
COc1cccc(S(=O)(=O)Nc2ccc(C(=O)NCc3ccco3)cc2)c1,-3.1%,-27.6%,-2.5%,5.3%,-24.4%[59 µM],21.2%
S=C(c1cn(Cc2ccccc2)c2ccccc12)N1CCOCC1,?,?,14.0%,10.8%,25.1µM*,-12.9%
COc1ccccc1-c1nnc(SCC(=O)Nc2oc(C)c3c(C)n[nH]c(=O)c23)n1C,-1.8%,-3.4%,/,2.1%,5.01µM*,40.6%
Cc1cc(NC(=O)c2cc(-c3ccncc3)nc3ccccc23)ccc1Br,/,?,/,2.8%,/,12.8%
CCn1c2ccccc2c2cc(/C=C(/C#N)C(N)=S)ccc21,/,20µM*,/,/,/,?
COc1ccccc1S(=O)Cc1ccc(C(=O)NCCc2ccc(Cl)cc2)o1 (stereo not given),0.6%,-7.6%,-7.2%,5.9%,39.8µM*,71.8%
O=c1[nH]c2ccc(Cl)cc2[nH]1,/,-10.3%,/,/,/,14.4%[57 µM]
NC(=O)c1ccc(NC(=O)CS(=O)(=O)c2cn(CC(=O)N3CCCCC3)c3ccccc23)cc1,-17.0%,-1.4%,6.6%,3.5%[56.1 µM],?,/
COc1ccc(C(=O)c2ccc(CC#N)s2)cc1,?,79.4µM*,-0.1%,89.1µM*,?,-11.1%
O=C1CCc2cc(S(=O)(=O)Nc3ccc4ncccc4c3)ccc2N1,/,-16.3%,/,2.8%,/,/
COc1ccc(/C=C/CN2CCN(Cc3ccc(F)cc3)C(CCO)C2)cc1 (stereo not given),-12.1%,-20.4%,12.2%,0.0%,/,25.1%
O=C1/C(=C\c2ccc(-c3ccccc3Cl)o2)SC(=S)N1CC1CCCO1 (stereo not given),?,?,?,9.2%,?,?
CC(=O)Nc1ccc(NC(=O)CSc2nnc(C)n2-c2ccccc2)cc1,-5.0%,-14.4%,18.9%,/,12.7%,27.9%
Cc1ccccc1NC(=O)CSc1nnc(-c2cccc(Cl)c2)o1,-22.5%,-5.3%,/,-5.7%,-2.2%[59 µM],34.7%
SMILES,BAZ2B block,JMJD2A Tudor,Sfp PPTase inh,TDP1 inh,G9a inh,HP1b binding inh
Cc1cccc(C)c1NC(=O)C1c2cccc[n+]2CC(=O)N1Cc1cccs1 (stereo not given),/,-6.2%,13.4%,4.6%,50.1µM*,28.7%
CCOC(=O)C1=C(C)N=c2s/c(=C\c3ccc(OCC(=O)O)cc3)c(=O)n2C1c1ccccc1 (stereo not given),?,-31.7%,-1.2%,/,15.4%[12.7 µM],5.5%
COc1ccc(CCN(C)CC(O)c2ccccc2)cc1OC (stereo not given),?,2.51µM*,?,-5.4%,28.2µM*,?
O=C(OCC(=O)N1c2ccccc2Sc2ccccc21)C1CC(=O)N(Cc2ccco2)C1 (stereo not given),?,?,-24.2%,11.7%,50.1µM*,-12.5%
CCc1nc(N2CCOCC2)c(C#N)c2c1CCCC2,25.7%,32.5%,9.0%,0.0%,16.0%[59 µM],83.8%
Cc1ccc(C(=O)O)cc1-c1ccc(C=C2C(=O)c3ccccc3C2=O)o1,50.1µM*,?,-4.1%,-2.5%,17.8µM*,39.8µM*
Cc1cccnc1NC(N)=S,12.7%,-2.7%,-11.7%,8.2%,15.7%[59 µM],23.3%
CC(=O)CCc1ccc(OCC(O)CNCCOc2ccc(C)cc2)cc1 (stereo not given),0.1%,-13.0%,4.5%,0.1%,2.0%,12.3%
CCn1nc(C)c2c(-c3ccccc3)cc(=O)n(C(C)C(=O)Nc3ccc(OC)c(OC)c3)c21 (stereo not given),-20.8%,-18.7%,/,0.6%,9.8%[59 µM],3.6%
Cc1c(CCO)c(=O)n(-c2ccccc2)n1S(=O)(=O)c1ccc(Cl)cc1,?,?,-6.9%,3.0%,25.1µM*,21.6%
Oc1ccccc1/C=N/NC(=S)NC1CC2C=CC1C2 (stereo not given),28.2µM*,44.7µM*,14.3%,8.6%,?,5.9%
Cc1ccc(S(=O)(=O)N2CCN(C(=O)CCN3C(=O)c4ccccc4C3=O)CC2)cc1C,-7.8%,-5.9%,-1.5%,4.3%,79.4µM*,10.1%
Cc1ccc(C(=O)c2ccccc2C(=O)O)c(O)c1,-2.9%,-23.2%,4.6%,3.7%,-12.6%,26.9%
Cc1cccc(-c2noc(-c3ccccc3OCC(=O)Nc3ccc([N+](=O)[O-])cc3)n2)c1,-34.2%,28.2µM*,/,11.4%,?,-15.2%
Cc1cc(OCCN2CCOCC2)ccc1Cl,?,-100.0%,-1.7%,/,10µM*,?
Cc1[nH]c2ccc(C(=O)OC(C)C(=O)NC3(C#N)CCCCC3)cc2c1C (stereo not given),50.1µM*,?,/,1.3%,44.7µM*,4.0%
CCOC(=O)CCCNC(=O)CSc1nc2ccc(OCC)cc2[nH]1,2.7%,-19.9%,-8.7%,5.1%,-8.0%[0.0925 µM],26.6%
O=C(Nc1nnc(SCc2ccc(F)cc2)s1)c1cccnc1Cl,-17.2%,-7.6%,26.0%,2.9%,?,30.2%
